Assay outcomes from PubChem.
An excerpt weighted towards active compounds, which were near 4.7% of everything screened.
tim23-1 inh: tim23-1 yeast growth inhibition | S. cerevisiae tim23-1 growth, BacTiter-Glo luminescence, 24 h | inhibition, % at 20 µM | hit rate 1.3% among 330,000;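 active = growth inhibition of the mutant yeast at or above 50%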;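 note: temperature-sensitive mutant grown at 25 °C; plate controls were DMSO-treated mutant yeast for no effect and medium wells lacking yeast for full effect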
tim10-1 inh: tim10-1 yeast growth inhibition | inhibition, % at 20 µM | S. cerevisiae tim10-1 ts strain growth, BacTiter-Glo, 24 h | AID 463190 | hit rate 2.2% among 330,000;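 active = inhibition of at least 40%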;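 note: mutant grown at 25 °C; 0% = DMSO wells with yeast and 100% = wells holding no yeast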
SKKanGAS inh: blocks kanamycin growth of S. pyogenes SKKanGAS strain; BacTiter-Glo, 6 h; inhibition, % at 7.5 µM; hit rate 1.3% among 300,000; AID 1662;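 active = mean replicate score, as percent of positive control median, at least 50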;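 note: strain carries kanamycin resistance gene driven by streptokinase promoter and grows in 40 µg/ml kanamycin; loss of luminescence reflects streptokinase promoter inhibition or plain growth inhibition; 0% = median of DMSO wells and 100% = positive control at its reference dose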
TIM10 inh: inhibits growth of TIM10 yeast strain | S. cerevisiae TIM10 strain growth, BacTiter-Glo luminescence, 24 h | inhibition, % at 10 µM | hit rate 1.4% among 330,000 | AID 463195;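 active = inhibition of 40% or more at the single tested concentration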;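 note: wild-type TIM10 isogenic control strain grown at permissive 25 °C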
PfHsp90 set2: reduces growth (ATP signal) of yeast expressing P. falciparum Hsp90. hit rate 0.32% among 310,000. AID 504621. inhibition, % at 9.4 µM. S. cerevisiae expressing PfHsp90, BacTiter-Glo ATP, 48 h; yeast lacking PDR1 and PDR3 efflux regulators;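 active = every replicate shows inhibition above about 80%, whatever the replicate mean, limit read from the data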;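 note: 0% = DMSO neutral controls and 100% = 20 µM radicicol positive controls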
ATG4B inh: inhibitors of human ATG4B cysteine protease; ATG4B cleavage of LC3-PLA2, NBD-HPC fluorescence, 1 h; hit rate 0.51% among 340,000; inhibition, % at 8.33 µM; Q9Y4P1; in the data active = inhibition above about 40%
Target sequence (Q9Y4P1 whole entry, looked up): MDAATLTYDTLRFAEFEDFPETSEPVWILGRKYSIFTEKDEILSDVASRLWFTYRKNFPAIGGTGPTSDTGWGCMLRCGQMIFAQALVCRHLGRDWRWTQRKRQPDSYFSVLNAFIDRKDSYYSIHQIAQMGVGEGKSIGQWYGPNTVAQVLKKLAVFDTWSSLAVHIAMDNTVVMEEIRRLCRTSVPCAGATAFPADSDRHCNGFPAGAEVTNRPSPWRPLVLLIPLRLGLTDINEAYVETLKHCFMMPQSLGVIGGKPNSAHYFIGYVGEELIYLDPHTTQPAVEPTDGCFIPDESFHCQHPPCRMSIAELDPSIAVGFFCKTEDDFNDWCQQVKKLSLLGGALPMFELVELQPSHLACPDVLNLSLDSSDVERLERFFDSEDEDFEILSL
tim10-1 confirm: tim10-1 yeast growth inhibition, confirmed; AID 463213; S. cerevisiae tim10-1 ts strain growth, BacTiter-Glo, 24 h; hit rate 56% among 7,400; shares compounds with tim10-1 inh; inhibition, % at 20 µM;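 active = inhibition of yeast growth at or above a set limit in either of two repeat tests at 20 µM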;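 note: tim10-1 mutant grown at permissive 25 °C to find synthetic lethal compounds; 0% = DMSO yeast wells and 100% = medium wells without yeast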
TIM10 conf: TIM10 yeast growth inhibition, confirmed | shares compounds with TIM10 inh | S. cerevisiae tim10 strain growth, BacTiter-Glo luminescence, 24 h | inhibition, % at 10 µM | hit rate 63% among 4,600;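 active = inhibition of yeast growth at or above a set limit in either of two replicates at 10 µM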;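 note: this counterscreen used the strain with wild-type TIM10; 0% = yeast with DMSO and 100% = medium wells lacking yeast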
tim23-1 confirm: tim23-1 yeast growth inhibition, confirmed; shares compounds with tim23-1 inh; S. cerevisiae tim23-1 growth, BacTiter-Glo luminescence, 24 h; inhibition, % at 20 µM; hit rate 83% among 4,400; AID 463218;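 active = inhibition above about 39% in either of two replicate wells at 20 µM, limit read from the data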;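 note: temperature-sensitive tim23-1 mutant grown at 25 °C; 0% = DMSO wells with yeast and 100% = medium wells without yeast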
Starred values were filed as active, the others as inactive; x = no result given.

SMILES	tim23-1 inh	tim10-1 inh	SKKanGAS inh	TIM10 inh	PfHsp90 set2	ATG4B inh	tim10-1 confirm	TIM10 conf	tim23-1 confirm
CN1CCN(C(c2ccc(C(F)(F)F)cc2)c2cc(Cl)c3cccnc3c2O)CC1 (stereo not given)	65.6*	43.0*	103.7*	52.6*	x	x	35.6*	25.7	70.2*
N/C(=N\OC(=O)c1cccc(Br)c1)c1ccccc1	82.8*	65.7*	-1.1	83.2*	4.3	6.0	58.1*	86.5*	72.9*
Cc1ccc2nc(SCc3ccc([N+](=O)[O-])cc3)[nH]c2c1	79.2*	41.8*	-14.1	55.4*	-5.1	-2.9	41.7*	23.7	79.2*
COc1ccccc1NS(=O)(=O)c1cc(C(=O)N2CCCCCCC2)ccc1C	7.3	8.5	-2.9	-1.5	x	-1.8	x	x	x
Cc1cccc(NS(=O)(=O)c2ccc(-c3cnc(C4CC4)o3)cc2)c1C	68.9*	58.5*	4.4	19.0	-21.3	-6.0	51.6*	x	51.7*
Cc1ccnc(NS(=O)(=O)c2ccc(NC(=O)C3CCCCC3C(=O)O)cc2)n1 (stereo not given)	6.6	-1.8	-14.5	-14.1	6.9	5.8	x	x	x
C=CCn1c(SCC(=O)Nc2cc(C)on2)nc2sc(C)c(C)c2c1=O	-12.4	10.2	-2.0	6.0	6.8	1.2	x	x	x
Cc1ccc(S(=O)(=O)Nc2cccc(C(=O)NCC(c3ccc(F)cc3)N3CCOCC3)c2)cc1 (stereo not given)	-1.0	0.3	x	1.2	32.5	-8.1	x	x	x
O=C(CNC(=O)c1cccs1)OCC(=O)c1ccccc1	7.5	8.5	-1.6	12.1	-12.4	15.5	x	x	x
CCOc1cc(/C=C2/C(=O)ON=C2C)ccc1OCc1ccccc1F	58.2*	52.5*	7.8	24.4	5.6	6.8	25.4	x	52.2*
N/C(=N\OC(=O)CCC1CCCC1)c1ccncc1	2.9	10.7	6.9	13.0	-5.7	-1.5	x	x	x
Cc1ccc(Sc2ccc(NC(=O)CCl)cc2)cc1C	66.2*	49.5*	10.7	40.2*	-10.4	12.8	52.0*	38.9*	75.5*
CSc1nnc2c3cc(F)ccc3n(C)c2n1	51.5*	47.8*	-0.3	77.0*	83.5*	-2.5	61.0*	80.8*	50.5*
COCCNc1cc(C)nc2cc(-c3ccc(C)cc3)nn12	27.9	24.8	3.4	12.1	31.9	-2.9	x	x	x
S=C(NCC1CCCO1)N1CCN(c2nc(-c3ccc(Cl)cc3)cs2)CC1 (stereo not given)	50.3*	51.4*	9.5	40.2*	-45.9	-10.8	38.9*	42.5*	52.5*
COc1ccc(/C(N)=N/OC(=O)c2cccs2)cc1	71.2*	42.8*	8.5	62.9*	-12.8	-1.5	59.8*	67.8*	88.0*
CNS(=O)(=O)c1cccc(C(=O)OCC(=O)c2cc3ccccc3o2)c1	15.5	23.3	x	-1.8	17.0	-4.0	x	x	x
CCCCC(=O)N1CCN(c2nc3ccc(F)cc3s2)CC1	9.0	9.2	4.1	4.8	7.6	4.5	x	x	x
O=C(Nc1ccsc1C(=O)O)c1ccccc1	3.3	8.8	-5.0	7.9	-4.5	6.4	x	x	x
Cc1ccc(/C(N)=N/OC(=O)CCC2CCCC2)cc1	71.6*	57.9*	2.3	63.4*	-7.3	0.9	46.5*	75.3*	55.2*
COc1ccc(/C=C/C(=O)c2ccc(Cl)s2)cc1O	68.5*	53.0*	-2.5	68.1*	9.0	-10.1	53.9*	44.0*	81.3*
c1ccc(CSc2nc3ncncc3[nH]2)cc1	17.2	6.0	-12.8	2.8	-2.4	-1.9	x	x	x
CC1(C)CC(=O)C2=C(C1)Oc1nc3ccccc3cc1C2C(C#N)C#N (stereo not given)	63.4*	61.0*	-2.7	53.6*	x	-2.9	58.9*	63.5*	67.9*
COc1ccc2nc(Sc3c([N+](=O)[O-])nc(C)n3Cc3ccccc3)[nH]c2c1	31.6	32.6	-6.9	32.8	x	-8.8	x	x	x
COc1cccc(CN2c3ccc(Br)cc3C(=O)CS2(=O)=O)c1	56.9*	40.5*	x	31.7	-25.3	2.7	38.2*	x	59.8*
SMILES	tim23-1 inh	tim10-1 inh	SKKanGAS inh	TIM10 inh	PfHsp90 set2	ATG4B inh	tim10-1 confirm	TIM10 conf	tim23-1 confirm
CCCCCCNS(=O)(=O)c1ccc(Cl)s1	56.2*	43.2*	x	-0.8	x	-2.0	26.4	x	46.8*
Cc1cc(C(=O)N/N=C/C=C/c2ccccc2[N+](=O)[O-])c(C)o1	55.5*	44.6*	-3.3	56.1*	15.0	3.1	43.8*	40.5*	57.2*
O=C(NCc1cccc(Cl)c1)c1ccc2c(c1)OCO2	18.1	21.7	-2.4	13.4	3.0	7.3	x	x	x
Cc1cccc(C)c1NC(=S)NC(=O)CCc1ccccc1	56.1*	50.6*	0.7	47.5*	14.9	1.4	35.0*	36.0*	42.1*
C=CCNC(=O)/C(C#N)=C/c1c(C)nn(-c2ccccc2)c1Cl	72.0*	70.7*	-5.3	66.7*	-14.6	-6.3	76.2*	65.2*	72.3*
O=C(c1cccs1)N1CCN=C1SCc1cccc(F)c1	10.3	3.8	1.7	3.8	20.7	0.7	x	x	x
O=C1Nc2ccccc2/C1=C/c1ccc([N+](=O)[O-])cc1	74.4*	55.9*	-7.4	80.8*	-18.3	-0.7	61.7*	80.8*	59.4*
N/C(=N\OC(=O)Nc1ccccc1)c1cccc(C(F)(F)F)c1	63.7*	53.6*	-5.2	14.2	-4.6	-6.4	41.1*	x	49.1*
Cc1ccc2cc(CN(Cc3nnnn3C3CCCC3)C3CCCCC3)c(=O)[nH]c2c1C	x	x	1.7	x	3.9	-11.3	x	x	x
O=C(NCc1cccnc1)/C(=C\c1ccc(-c2cccc(Cl)c2)o1)S(=O)(=O)c1ccccc1	x	x	-6.3	x	6.7	-9.4	x	x	x
O=C(Nc1nc(-c2ccco2)c(-c2ccco2)s1)C1CCC1	65.7*	44.6*	1.2	46.0*	-16.0	8.5	58.8*	48.5*	59.5*
C=CCOn1c(=O)c(-c2cccs2)[n+]([O-])c2ccccc21	61.4*	53.1*	5.3	40.6*	x	-0.9	21.0	33.2*	69.8*
Cc1ccc2c(c1)C(c1ccncc1)=NNC(c1ccccc1)=N2	35.5	4.3	-6.9	17.8	14.2	3.4	x	x	x
CSc1nc(-c2ccccc2)nc(N2CCCC2)c1C(C)=O	35.2	26.7	-7.3	20.5	x	-1.6	x	x	x
Cc1cccc(N(CC(=O)NCC2CCCO2)C(=O)CCC(=O)Nc2nccs2)c1 (stereo not given)	2.4	4.8	-3.7	3.0	-40.4	-4.0	x	x	x
